# Source: PubChem BioAssay (EPA / NIEHS)
# Inconclusive results are not listed. Active and inactive are the calls of the source. Rule for the calls: active = hit-call score of the fitted dose curve at least 0.9, where 1 is the maximum; inconclusive = response in the unintended direction; inactive = score below 0.9.
# How the values were obtained:
# [1] = target: human Vascular Endothelial Growth Factor Receptor 1 (VEGFR1), FLT1 (gene 2321) (UniProt P17948); assay: NVS_ENZ_hVEGFR1: NovaScreen (NVS) Enzymatic Assay for human Vascular Endothelial Growth Factor Receptor 1 (VEGFR1) (AID 2283226)
# Procedure, shortened: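 Kinase activity of recombinant human VEGFR1 was read by fluorescence after electrophoretic separation of product from substrate, 1 h post-dosing; initial duplicate single-point testing at 25 uM, followed by concentration-series follow-up, with DMSO as baseline.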
# [2] = target: human Vascular Endothelial Growth Factor Receptor 3 (VEGFR3), FLT4 (gene 2324) (UniProt P35916); assay: NVS_ENZ_hVEGFR3: NovaScreen (NVS) Enzymatic Assay for human Vascular Endothelial Growth Factor Receptor 3 (VEGFR3) (AID 2283229)
# Procedure, shortened: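 Chemicals first run in duplicate at 25 uM, with actives re-tested in concentration series to a top of 50 uM. Recombinant VEGFR3 activity measured after 1 h via fluorescence with mobility-shift product separation; inhibition fitted relative to DMSO.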
# [3] = target: human Vascular Endothelial Growth Factor Receptor 2 (VEGFR2), KDR (gene 3791) (UniProt P35968); assay: NVS_ENZ_hVEGFR2: NovaScreen (NVS) Enzymatic Assay for human Vascular Endothelial Growth Factor Receptor 2 (VEGFR2) (AID 2283230)
# Procedure, shortened: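 Cell-free recombinant VEGFR2 kinase, fluorescent substrate with electrophoretic mobility-shift separation; read 1 h after dosing. Screened at 25 uM in duplicate, hits to concentration-response up to 50 uM; loss-of-signal versus DMSO.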
# [4] = target: sheep Cyclooxygenase-1 (Cox1), PTGS1 (gene 443551) (UniProt P05979); assay: NVS_ENZ_oCOX1: NovaScreen (NVS) Enzymatic Assay for sheep Cyclooxygenase-1 (Cox1) (AID 2283239);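 note: actives reduce cyclooxygenase activity so potencies are for inhibitors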
# Procedure, shortened: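 COX1 from ovine seminal vesicles, activity read colorimetrically about 0.66 h after dosing. Primary screen in duplicate at 25 uM; actives retested in concentration series; loss of signal fitted versus DMSO.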
# [5] = target: rabbit Imidazoline 2 Central (I2C), CKB (gene 100009085) (UniProt P00567); assay: NVS_ENZ_rabI2C: NovaScreen (NVS) Enzymatic Assay for rabbit Imidazoline 2 Central (I2C) (AID 2283228)
# Procedure, shortened: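 Rabbit brain membranes, cell-free; readout by filter-based scintillation counting 1.5 hours after dosing, loss of signal vs DMSO. Initial duplicate test at 25 uM, then concentration-response with 50 uM top concentration.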
# [6] = target: rat Acetylcholinesterase (AChE), Ache (gene 83817) (UniProt P37136); assay: NVS_ENZ_rAChE: NovaScreen (NVS) Enzymatic Assay for rat Acetylcholinesterase (AChE) (AID 2283233)
# Procedure, shortened: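 Compounds first screened at 25 uM in duplicate, then those passing threshold tested in concentration series up to 50 uM, against AChE from rat brain membranes. Enzyme activity read by absorbance at 0.33 h; inhibition scored versus DMSO.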
# [7] = tested on: rat Monoamine Oxidase, MAO-A, Peripheral (MAOAP), gene 29253; assay: NVS_ENZ_rMAOAP: NovaScreen (NVS) Enzymatic Assay for rat Monoamine Oxidase, MAO-A, Peripheral (MAOAP) (AID 2283237)
# Method: NVS_ENZ_rMAOAP is a biochemical, single-readout assay that uses extracted gene-proteins from Rat liver mitochondrial membranes in a tissue-based cell-free assay. Measurements were taken 1.17 hours after chemical dosing in a 96-well plate.NVS_ENZ_rMAOAP is one of one assay component(s) measured or calculated from the NVS_ENZ_rMAOAP assay. It is designed to make measurements of enzyme activity, a form of enzyme reporter, as detected with scintillation counting signals by Lysate-based radiodetection technology.Data from the assay component NVS_ENZ_rMAOAP was analyzed into 1 assay endpoint. This assay endpoint, NVS_ENZ_rMAOAP, was analyzed in the positive analysis fitting direction relative to DMSO as the negative control and baseline of activity. Using a type of enzyme reporter, loss-of-signal activity can be used to understand changes in the enzymatic activity as they relate to the gene Maoa. Furthermore, this assay endpoint can be referred to as a primary readout, because this assay has produced multiple assay endpoints where this one serves a enzymatic activity function. To generalize the intended target to other relatable targets, this assay endpoint is annotated to the oxidoreductase intended target family, where the subfamily is monoamine oxidase. […]
# [8] = target: rat Monoamine Oxidase, MAO-B, Central (MAOBC), Maob (gene 25750) (UniProt P19643); assay: NVS_ENZ_rMAOBC: NovaScreen (NVS) Enzymatic Assay for rat Monoamine Oxidase, MAO-B, Central (MAOBC) (AID 2283238)
# Procedure, shortened: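 Cell-free radiometric assay, rat brain lysate. Read-out: scintillation counts, 1.17 h post-dosing. Screen 25 uM in duplicate; actives (e.g. ≥30% inhibition) then singleton concentration-response, max 50 uM. Activity loss fitted relative to DMSO.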
# [9] = target: rat Monoamine Oxidase, MAO-B, Peripheral (MAOBP), Maob (gene 25750) (UniProt P19643); assay: NVS_ENZ_rMAOBP: NovaScreen (NVS) Enzymatic Assay for rat Monoamine Oxidase, MAO-B, Peripheral (MAOBP) (AID 2283242)
# [10] = tested on: bovine Angiotensin II Receptor Type 2 (AT2), gene 407157; assay: NVS_GPCR_bAT2: NovaScreen (NVS) G Protein-Coupled Receptor Assay for bovine Angiotensin II Receptor Type 2 (AT2) (AID 2283240)
# Procedure, shortened: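 Radioligand displacement on bovine cerebellar membranes, 1 hour incubation, filter-based scintillation counting; loss of signal vs DMSO. Duplicate single-point screen at 25 uM, then concentration-response to 50 uM maximum.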
# Chain of human Vascular Endothelial Growth Factor Receptor 3 (VEGFR3), FLT4 (gene 2324) (P35916 whole entry, looked up): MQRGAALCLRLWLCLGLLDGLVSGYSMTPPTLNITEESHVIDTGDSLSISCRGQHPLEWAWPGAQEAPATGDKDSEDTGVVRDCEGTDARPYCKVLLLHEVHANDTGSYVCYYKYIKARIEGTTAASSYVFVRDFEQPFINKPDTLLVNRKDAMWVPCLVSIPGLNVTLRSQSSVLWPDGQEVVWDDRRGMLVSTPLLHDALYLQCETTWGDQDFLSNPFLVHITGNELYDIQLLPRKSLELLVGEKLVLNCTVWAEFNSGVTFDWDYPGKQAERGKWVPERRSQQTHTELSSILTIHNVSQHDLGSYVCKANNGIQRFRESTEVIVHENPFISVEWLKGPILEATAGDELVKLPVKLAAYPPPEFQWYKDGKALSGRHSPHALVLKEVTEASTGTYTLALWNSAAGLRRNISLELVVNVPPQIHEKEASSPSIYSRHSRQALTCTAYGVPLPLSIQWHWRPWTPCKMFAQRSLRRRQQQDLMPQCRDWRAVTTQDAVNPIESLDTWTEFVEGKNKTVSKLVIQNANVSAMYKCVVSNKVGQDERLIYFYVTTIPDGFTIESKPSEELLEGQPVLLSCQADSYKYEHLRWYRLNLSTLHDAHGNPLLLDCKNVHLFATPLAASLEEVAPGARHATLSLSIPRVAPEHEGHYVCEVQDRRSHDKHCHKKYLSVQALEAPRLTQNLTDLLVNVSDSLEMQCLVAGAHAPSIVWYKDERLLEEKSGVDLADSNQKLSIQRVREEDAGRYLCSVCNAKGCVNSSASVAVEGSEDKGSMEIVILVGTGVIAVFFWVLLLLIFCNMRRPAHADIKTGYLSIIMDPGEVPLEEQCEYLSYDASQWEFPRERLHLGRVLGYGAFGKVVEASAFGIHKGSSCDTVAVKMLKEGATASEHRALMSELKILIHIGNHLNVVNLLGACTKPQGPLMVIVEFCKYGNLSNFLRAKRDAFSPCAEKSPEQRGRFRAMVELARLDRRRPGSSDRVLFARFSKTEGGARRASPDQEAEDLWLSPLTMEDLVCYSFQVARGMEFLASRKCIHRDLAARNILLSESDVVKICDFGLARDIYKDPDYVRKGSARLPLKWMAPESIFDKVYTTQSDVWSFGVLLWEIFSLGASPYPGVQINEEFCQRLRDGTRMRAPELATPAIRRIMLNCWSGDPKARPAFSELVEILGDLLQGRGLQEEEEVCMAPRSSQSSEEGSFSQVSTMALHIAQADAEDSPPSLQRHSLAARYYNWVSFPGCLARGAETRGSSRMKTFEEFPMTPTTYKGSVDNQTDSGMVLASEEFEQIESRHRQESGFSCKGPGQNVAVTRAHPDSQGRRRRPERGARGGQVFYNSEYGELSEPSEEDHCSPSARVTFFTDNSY
# Chain of sheep Cyclooxygenase-1 (Cox1), PTGS1 (gene 443551) (P05979 whole entry, looked up): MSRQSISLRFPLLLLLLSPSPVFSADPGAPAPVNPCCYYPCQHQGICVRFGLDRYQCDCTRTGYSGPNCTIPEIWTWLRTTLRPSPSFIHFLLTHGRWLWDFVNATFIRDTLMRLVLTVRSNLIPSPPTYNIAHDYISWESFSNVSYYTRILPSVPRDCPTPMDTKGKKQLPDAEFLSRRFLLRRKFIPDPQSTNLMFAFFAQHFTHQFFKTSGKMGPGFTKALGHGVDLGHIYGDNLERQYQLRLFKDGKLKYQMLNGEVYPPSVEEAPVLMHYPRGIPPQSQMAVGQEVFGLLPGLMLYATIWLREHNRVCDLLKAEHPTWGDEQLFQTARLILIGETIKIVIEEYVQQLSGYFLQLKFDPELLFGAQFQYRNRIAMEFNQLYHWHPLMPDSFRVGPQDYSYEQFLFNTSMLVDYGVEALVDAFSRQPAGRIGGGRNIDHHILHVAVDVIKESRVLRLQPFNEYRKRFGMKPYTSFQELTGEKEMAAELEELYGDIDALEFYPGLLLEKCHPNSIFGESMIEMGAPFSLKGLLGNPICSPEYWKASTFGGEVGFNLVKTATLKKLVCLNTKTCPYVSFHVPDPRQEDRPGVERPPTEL
# Chain of human Vascular Endothelial Growth Factor Receptor 2 (VEGFR2), KDR (gene 3791) (P35968 whole entry, looked up): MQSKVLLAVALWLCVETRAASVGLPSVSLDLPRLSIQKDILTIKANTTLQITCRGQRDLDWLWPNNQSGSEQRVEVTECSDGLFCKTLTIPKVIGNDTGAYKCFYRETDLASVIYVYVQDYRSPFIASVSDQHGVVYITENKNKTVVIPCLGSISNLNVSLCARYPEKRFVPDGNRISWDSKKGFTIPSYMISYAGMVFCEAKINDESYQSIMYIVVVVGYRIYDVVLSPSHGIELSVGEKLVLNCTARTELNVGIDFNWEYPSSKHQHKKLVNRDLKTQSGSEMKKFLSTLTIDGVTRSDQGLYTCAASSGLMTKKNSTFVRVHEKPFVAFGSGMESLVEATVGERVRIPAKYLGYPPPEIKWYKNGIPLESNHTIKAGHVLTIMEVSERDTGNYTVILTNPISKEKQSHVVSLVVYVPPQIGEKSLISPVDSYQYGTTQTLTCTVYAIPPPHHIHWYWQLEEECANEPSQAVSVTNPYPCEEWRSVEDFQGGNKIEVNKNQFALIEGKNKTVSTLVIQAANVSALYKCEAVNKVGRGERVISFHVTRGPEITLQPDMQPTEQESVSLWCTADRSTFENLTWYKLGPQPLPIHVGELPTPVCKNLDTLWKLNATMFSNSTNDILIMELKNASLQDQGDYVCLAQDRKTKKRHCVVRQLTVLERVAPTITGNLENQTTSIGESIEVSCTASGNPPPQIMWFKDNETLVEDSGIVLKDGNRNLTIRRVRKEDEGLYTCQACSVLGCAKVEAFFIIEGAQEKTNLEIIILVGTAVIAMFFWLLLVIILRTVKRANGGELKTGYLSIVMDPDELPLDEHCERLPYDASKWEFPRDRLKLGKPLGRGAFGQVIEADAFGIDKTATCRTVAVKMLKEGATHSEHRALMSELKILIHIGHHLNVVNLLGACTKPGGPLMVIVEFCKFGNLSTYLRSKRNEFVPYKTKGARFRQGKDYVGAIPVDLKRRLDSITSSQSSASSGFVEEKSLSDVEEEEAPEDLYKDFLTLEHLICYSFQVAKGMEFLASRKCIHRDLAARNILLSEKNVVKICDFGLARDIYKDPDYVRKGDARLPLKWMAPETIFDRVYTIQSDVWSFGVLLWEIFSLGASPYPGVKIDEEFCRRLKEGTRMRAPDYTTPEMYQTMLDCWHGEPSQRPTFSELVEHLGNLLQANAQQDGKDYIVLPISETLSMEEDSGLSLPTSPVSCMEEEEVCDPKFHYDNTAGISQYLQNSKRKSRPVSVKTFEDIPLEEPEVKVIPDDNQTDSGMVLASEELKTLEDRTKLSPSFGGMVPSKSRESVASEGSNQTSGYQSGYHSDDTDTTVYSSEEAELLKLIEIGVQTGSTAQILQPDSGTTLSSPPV
# Chain of rat Acetylcholinesterase (AChE), Ache (gene 83817) (P37136 whole entry, looked up): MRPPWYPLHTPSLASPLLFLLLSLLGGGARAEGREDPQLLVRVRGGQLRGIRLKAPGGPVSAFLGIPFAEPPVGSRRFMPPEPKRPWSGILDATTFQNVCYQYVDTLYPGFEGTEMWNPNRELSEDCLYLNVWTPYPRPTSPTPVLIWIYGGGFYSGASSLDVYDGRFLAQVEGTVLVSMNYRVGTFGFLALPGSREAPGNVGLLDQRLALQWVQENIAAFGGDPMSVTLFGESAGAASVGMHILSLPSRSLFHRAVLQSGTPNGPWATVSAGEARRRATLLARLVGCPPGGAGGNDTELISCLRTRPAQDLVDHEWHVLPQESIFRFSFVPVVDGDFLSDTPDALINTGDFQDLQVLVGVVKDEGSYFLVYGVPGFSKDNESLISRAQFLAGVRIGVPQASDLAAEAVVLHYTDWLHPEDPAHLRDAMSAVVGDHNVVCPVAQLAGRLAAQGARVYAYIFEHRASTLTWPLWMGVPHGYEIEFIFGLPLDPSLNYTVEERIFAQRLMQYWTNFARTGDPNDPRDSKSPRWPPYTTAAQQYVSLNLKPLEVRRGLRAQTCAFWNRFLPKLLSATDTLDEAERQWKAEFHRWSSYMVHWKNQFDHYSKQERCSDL
# Chain of rat Monoamine Oxidase, MAO-B, Central (MAOBC), Maob (gene 25750) (P19643 whole entry, looked up): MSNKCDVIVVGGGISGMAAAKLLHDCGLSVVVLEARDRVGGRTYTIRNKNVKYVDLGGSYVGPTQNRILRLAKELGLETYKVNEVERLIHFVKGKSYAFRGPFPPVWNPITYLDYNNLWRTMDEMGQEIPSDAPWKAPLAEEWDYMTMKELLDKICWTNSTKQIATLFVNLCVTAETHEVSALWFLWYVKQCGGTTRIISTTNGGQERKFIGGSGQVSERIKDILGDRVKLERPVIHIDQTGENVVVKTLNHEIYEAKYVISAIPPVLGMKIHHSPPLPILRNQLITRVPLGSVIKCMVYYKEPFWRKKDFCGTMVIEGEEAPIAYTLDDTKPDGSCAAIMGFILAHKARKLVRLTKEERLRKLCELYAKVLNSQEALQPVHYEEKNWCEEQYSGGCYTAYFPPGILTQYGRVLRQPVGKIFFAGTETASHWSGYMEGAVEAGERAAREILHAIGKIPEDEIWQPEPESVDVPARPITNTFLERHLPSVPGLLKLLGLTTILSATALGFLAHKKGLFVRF
# Chain of rat Monoamine Oxidase, MAO-B, Peripheral (MAOBP), Maob (gene 25750) (P19643 whole entry, looked up): as above
# Chain of rabbit Imidazoline 2 Central (I2C), CKB (gene 100009085) (P00567 whole entry, looked up): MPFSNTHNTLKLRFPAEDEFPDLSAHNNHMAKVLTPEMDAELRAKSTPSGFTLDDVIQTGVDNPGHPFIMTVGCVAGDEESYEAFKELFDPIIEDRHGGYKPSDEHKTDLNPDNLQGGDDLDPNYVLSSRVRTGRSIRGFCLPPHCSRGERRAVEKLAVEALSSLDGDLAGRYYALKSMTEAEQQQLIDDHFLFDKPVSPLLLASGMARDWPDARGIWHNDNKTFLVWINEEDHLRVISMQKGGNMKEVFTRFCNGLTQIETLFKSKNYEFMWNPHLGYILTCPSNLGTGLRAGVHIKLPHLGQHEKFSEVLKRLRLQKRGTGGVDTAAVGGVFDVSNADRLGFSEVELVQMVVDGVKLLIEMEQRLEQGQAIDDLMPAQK
structure (smiles),measurement,setting,value
CCCCCCCCCCCCc1cccc(S(=O)(=O)O)c1,AC50,[1],22.9 µM (active)
same,AC50,[2],10.7 µM (active)
same,AC50,[3],9.17 µM (active)
same,AC50,[4],5.06 µM (active)
COc1ccccc1N,outcome,[5],inactive
same,AC50,[4],0.146 µM (active)
O=[N+]([O-])c1cccc2ccccc12,outcome,[4],inactive
CN(C)CCN(C)C,outcome,[4],inactive
CC(C)(C)c1ccccc1O,outcome,[4],inactive
N#CCCC(Br)(C#N)CBr (configuration not stated),AC50,[4],4.04 µM (active)
CCOP(=O)(OCC)OC(=CCl)c1ccc(Cl)cc1Cl,AC50,[6],6.51 µM (active)
Nc1ncn[nH]1,outcome,[4],inactive
O=C(N[C@H]1CN2CCC1CC2)c1ccc2c(c1)OCCO2,outcome,[1],inactive
same,outcome,[2],inactive
same,outcome,[3],inactive
C=CC(=O)NC(C)(C)CC(C)=O,AC50,[4],21.4 µM (active)
Oc1cc(Cl)c(Cl)cc1Cl,outcome,[3],inactive
same,AC50,[7],19.6 µM (active)
same,AC50,[8],8.69 µM (active)
same,AC50,[9],17.7 µM (active)
[Cl][Sn]([c]1ccccc1)([c]1ccccc1)[c]1ccccc1,outcome,[4],inactive
CCOC(=O)CCN(SN(C)C(=O)Oc1cccc2c1OC(C)(C)C2)C(C)C,AC50,[6],1.33 µM (active)
c1ccc2sc(SNC3CCCCC3)nc2c1,outcome,[4],inactive
CCOC(=O)C(SP(=S)(OC)OC)c1ccccc1 (configuration not stated),AC50,[6],10.2 µM (active)
O=C(CBr)c1ccc(O)cc1,outcome,[3],inactive
OCCN(CCO)CCO,outcome,[3],inactive
Nc1c(Oc2ccccc2)cc(O)c2c1C(=O)c1ccccc1C2=O,AC50,[1],0.898 µM (active)
CC(C=O)Cc1ccc2c(c1)OCO2 (configuration not stated),AC50,[4],25 µM (active)
O=C(O)COc1cc(Cl)c(Cl)cc1Cl,outcome,[4],inactive
O=c1oc2ccccc2c(O)c1C(CC(O)c1ccc(-c2ccc(Br)cc2)cc1)c1ccccc1 (configuration not stated),AC50,[1],16.9 µM (active)
same,AC50,[4],1.31 µM (active)
O=C1c2ccccc2C(=O)C1C(=O)C(c1ccccc1)c1ccc(Cl)cc1 (configuration not stated),AC50,[2],2.4 µM (active)
same,outcome,[4],inactive
C=C(C)C(=O)OCC(CC)CCCC (configuration not stated),outcome,[1],inactive
COc1ccc(N)cc1,AC50,[4],26 µM (active)
Clc1cccc(Cl)c1Cl,outcome,[1],inactive
COc1nn(C(=O)NS(=O)(=O)c2ccccc2OC(F)(F)F)c(=O)n1C,AC50,[2],11.4 µM (active)
N#Cc1cccnc1,outcome,[1],inactive
same,outcome,[3],inactive
same,outcome,[10],inactive
CC(C)O.CC(C)O.OCCN(CCO)CCO.OCCN(CCO)CCO.[Ti],AC50,[2],21.8 µM (active)
same,AC50,[3],6.5 µM (active)
